Common to all, as to experiment: protein-binding microarray (PBM); PBM: ~300 nM protein, 6 mM HEPES pH 7.8, 80 mM KCl, 0.5 mM EDTA, 0.5 mM EGTA, 6% glycerol, 35 ng/ul poly-dIdC, 1% milk, 1 h, room temperature; Ap Aiptasia and Nv Nematostella (sea anemones) / Co Capsaspora / Aq Amphimedon (sponge) / Dm Drosophila / Hu human; RHD is the Rel homology domain; high values mean tight binding
What all share (conditions): dsDNA, one strand shown

For one experiment, the target named is T1, GST-Ap-NF-kB RHD (Exaiptasia pallida (Aiptasia), UniProt A0A913YAJ5 2-422).
T1 sequence: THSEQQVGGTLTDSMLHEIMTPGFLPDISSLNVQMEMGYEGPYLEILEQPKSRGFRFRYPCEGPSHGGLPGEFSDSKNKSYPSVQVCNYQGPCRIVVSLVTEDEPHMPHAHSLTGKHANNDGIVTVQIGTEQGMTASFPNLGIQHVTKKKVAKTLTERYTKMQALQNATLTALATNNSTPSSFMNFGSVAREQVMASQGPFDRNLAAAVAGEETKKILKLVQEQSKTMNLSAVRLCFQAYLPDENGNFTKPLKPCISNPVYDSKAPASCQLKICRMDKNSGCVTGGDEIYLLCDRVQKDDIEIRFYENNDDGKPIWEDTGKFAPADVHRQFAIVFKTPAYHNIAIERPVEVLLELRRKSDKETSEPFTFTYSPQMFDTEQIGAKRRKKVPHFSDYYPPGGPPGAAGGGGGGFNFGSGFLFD

Experiment [1] concerns the target T2, GST-Nv-NF-kB (Cys allele) (Nematostella vectensis, UniProt E5G601 2-411).
T2 sequence: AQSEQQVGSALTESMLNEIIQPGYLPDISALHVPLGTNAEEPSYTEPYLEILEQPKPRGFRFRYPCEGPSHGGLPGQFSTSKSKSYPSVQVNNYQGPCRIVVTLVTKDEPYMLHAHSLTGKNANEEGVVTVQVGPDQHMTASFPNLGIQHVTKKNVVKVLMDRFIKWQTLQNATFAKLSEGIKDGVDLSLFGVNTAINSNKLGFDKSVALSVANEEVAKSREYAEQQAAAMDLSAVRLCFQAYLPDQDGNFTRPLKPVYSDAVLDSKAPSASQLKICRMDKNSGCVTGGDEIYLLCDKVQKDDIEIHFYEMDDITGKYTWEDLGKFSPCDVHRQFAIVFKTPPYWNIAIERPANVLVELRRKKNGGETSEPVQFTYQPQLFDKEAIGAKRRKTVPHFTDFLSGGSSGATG

Experiment [2] concerns the target T3, GST-Nv-NF-kB (Ser allele) (Nematostella vectensis, UniProt A7UNT2 2-411).
T3 sequence: T2 sequence with Q21R, C66S, S207N, E215Q, V217A, E225K, A268E, D399E

For another experiment, the target named is T4, GST-Co-NF-kB (Capsaspora owczarzaki, UniProt F1ARL5 200-546).
T4 sequence: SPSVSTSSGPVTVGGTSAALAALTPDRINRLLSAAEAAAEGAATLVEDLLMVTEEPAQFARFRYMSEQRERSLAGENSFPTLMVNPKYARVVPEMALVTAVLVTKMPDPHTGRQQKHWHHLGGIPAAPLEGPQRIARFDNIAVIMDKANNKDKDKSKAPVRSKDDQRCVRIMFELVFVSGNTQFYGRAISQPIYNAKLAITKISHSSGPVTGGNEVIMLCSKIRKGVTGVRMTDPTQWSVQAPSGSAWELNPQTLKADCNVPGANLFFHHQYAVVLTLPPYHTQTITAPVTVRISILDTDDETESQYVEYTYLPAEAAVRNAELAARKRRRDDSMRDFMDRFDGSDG

Another experiment deals with T5, GST-Dm-Relish (Drosophila melanogaster, UniProt Q94527 99-473).
T5 sequence: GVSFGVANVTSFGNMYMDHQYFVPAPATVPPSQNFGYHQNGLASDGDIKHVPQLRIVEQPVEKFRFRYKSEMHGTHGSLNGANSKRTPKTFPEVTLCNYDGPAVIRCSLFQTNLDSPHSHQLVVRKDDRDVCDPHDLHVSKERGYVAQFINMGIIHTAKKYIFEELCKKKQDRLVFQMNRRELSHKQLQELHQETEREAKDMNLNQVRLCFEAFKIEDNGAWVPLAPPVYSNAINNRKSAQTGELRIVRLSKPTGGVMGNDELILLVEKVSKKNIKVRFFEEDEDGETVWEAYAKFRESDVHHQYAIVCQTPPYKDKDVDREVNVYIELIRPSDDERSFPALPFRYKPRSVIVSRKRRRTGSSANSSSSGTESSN

A further experiment deals with T6, GST-Aq-NF-kB (Amphimedon queenslandica, UniProt A9Y5G7 2-389).
T6 sequence: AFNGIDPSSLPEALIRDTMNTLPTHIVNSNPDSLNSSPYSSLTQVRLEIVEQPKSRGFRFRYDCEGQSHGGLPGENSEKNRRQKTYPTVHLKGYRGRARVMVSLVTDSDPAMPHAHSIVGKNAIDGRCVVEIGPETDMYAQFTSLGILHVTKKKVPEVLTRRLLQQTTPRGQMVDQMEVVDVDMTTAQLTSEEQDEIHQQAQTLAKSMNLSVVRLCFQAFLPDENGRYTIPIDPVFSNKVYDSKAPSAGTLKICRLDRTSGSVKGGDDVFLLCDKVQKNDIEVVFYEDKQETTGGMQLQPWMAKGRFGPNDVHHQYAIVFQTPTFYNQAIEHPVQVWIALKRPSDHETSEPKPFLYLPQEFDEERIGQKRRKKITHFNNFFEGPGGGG

The target in a further experiment is GST-Hu-p50 (Homo sapiens, UniProt P19838 7-356).

Numbering of substitutions follows the chain as printed.

Sequence of GST-Hu-p50 (P19838 7-356): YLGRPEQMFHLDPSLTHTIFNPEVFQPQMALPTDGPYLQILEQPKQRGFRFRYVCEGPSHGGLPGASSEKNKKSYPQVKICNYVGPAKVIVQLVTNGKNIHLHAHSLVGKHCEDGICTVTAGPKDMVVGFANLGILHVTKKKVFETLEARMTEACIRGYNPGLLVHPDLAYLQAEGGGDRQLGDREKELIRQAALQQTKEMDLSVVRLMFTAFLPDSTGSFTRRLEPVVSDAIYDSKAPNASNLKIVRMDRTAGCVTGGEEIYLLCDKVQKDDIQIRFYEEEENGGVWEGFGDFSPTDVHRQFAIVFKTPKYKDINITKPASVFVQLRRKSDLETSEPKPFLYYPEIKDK

As for “CCGATTAACATCAGGGGGGAAACTGATGTTAATCGGGTCTTGATTCGCTTGACGCTGCTG”, the binding signal was 7.64 z-score with GST-Ap-NF-kB RHD; 7.15 z-score in experiment [1]; 8.2 z-score in experiment [2]; 11.1 z-score with GST-Co-NF-kB; 5.47 z-score with GST-Dm-Relish; 5.87 z-score in the experiment with GST-Aq-NF-kB. The binding signal with GST-Hu-p50 turned out to be 6.97 z-score.
“CCGATTAACATCAGGGGTTTCTATGATGTTAATCGGGTCTTGATTCGCTTGACGCTGCTG”: the binding signal with GST-Ap-NF-kB RHD was 5.36 z-score; in experiment [1], 4.73 z-score; in experiment [2] it was 4.67 z-score; with GST-Co-NF-kB, 1.76 z-score; in the experiment with GST-Dm-Relish, 5.29 z-score; in the experiment with GST-Aq-NF-kB it was 4.5 z-score. This sequence gave a binding signal with GST-Hu-p50 of 5.3 z-score.
For the sequence “CCGATTAACATCATAAATTCCCATGATGTTAATCGGGTCTTGATTCGCTTGACGCTGCTG”, the binding signal came to 2.62 z-score with GST-Ap-NF-kB RHD; 5.12 z-score in experiment [1]; 5.22 z-score in experiment [2]; 3.32 z-score with GST-Co-NF-kB; 5.06 z-score with GST-Dm-Relish; 3.71 z-score with GST-Aq-NF-kB. The same sequence showed a binding signal with GST-Hu-p50 of 4.37 z-score.
As for “CCGATTAACATCAAGGTTCCCCCTGATGTTAATCGGGTCTTGATTCGCTTGACGCTGCTG”, the binding signal came out at 8.03 z-score with GST-Ap-NF-kB RHD; 6.89 z-score in experiment [1]; 7.86 z-score in experiment [2]; 9.24 z-score with GST-Co-NF-kB; 5.67 z-score in the experiment with GST-Dm-Relish; 5.62 z-score with GST-Aq-NF-kB. In the experiment with GST-Hu-p50, this sequence returned a binding signal of 5.92 z-score.
As to “CCGATTAACATCAAAGACCCCCCTGATGTTAATCGGGTCTTGATTCGCTTGACGCTGCTG”, the binding signal in the experiment with GST-Ap-NF-kB RHD is 6.11 z-score; in experiment [1], 4.15 z-score; in experiment [2], 4.24 z-score; with GST-Co-NF-kB, 3.36 z-score; in the experiment with GST-Dm-Relish, 7.07 z-score; in the experiment with GST-Aq-NF-kB, 5.33 z-score. In addition, the binding signal in the experiment with GST-Hu-p50 came out at 4.3 z-score.
For “CCGATTAACATCAGGGGGAAGGATGATGTTAATCGGGTCTTGATTCGCTTGACGCTGCTG”, the binding signal is 4.09 z-score with GST-Ap-NF-kB RHD; 5.38 z-score in experiment [1]; 5.53 z-score in experiment [2]; 7.14 z-score with GST-Co-NF-kB; 2.47 z-score with GST-Dm-Relish; 4.48 z-score with GST-Aq-NF-kB. This sequence also showed a binding signal in the experiment with GST-Hu-p50 of 4.08 z-score.
For the sequence “CCGATTAACATCAAATGCCCCCCTGATGTTAATCGGGTCTTGATTCGCTTGACGCTGCTG”, the binding signal was determined as 5.13 z-score with GST-Ap-NF-kB RHD; 4.38 z-score in experiment [1]; 3.91 z-score in experiment [2]; 5.28 z-score in the experiment with GST-Co-NF-kB; 4.71 z-score in the experiment with GST-Dm-Relish; 5.31 z-score in the experiment with GST-Aq-NF-kB. Moreover, the binding signal with GST-Hu-p50 worked out at 4.49 z-score.
For “CCGATTAACATCAGGGAAATTTATGATGTTAATCGGGTCTTGATTCGCTTGACGCTGCTG”, the binding signal with GST-Ap-NF-kB RHD was 5.86 z-score; in experiment [1] it was 8.28 z-score; in experiment [2], 7.67 z-score; with GST-Co-NF-kB, 5.84 z-score; with GST-Dm-Relish, 4.1 z-score; in the experiment with GST-Aq-NF-kB, 7.49 z-score. This sequence also yielded a binding signal with GST-Hu-p50 of 5.55 z-score.
For the sequence “CCGATTAACATCAAGTTTCCCCATGATGTTAATCGGGTCTTGATTCGCTTGACGCTGCTG”, the binding signal with GST-Ap-NF-kB RHD stood at 6.19 z-score; in experiment [1] it was 6.87 z-score; in experiment [2], 9.07 z-score; with GST-Co-NF-kB, 9.1 z-score; with GST-Dm-Relish, 2.4 z-score; with GST-Aq-NF-kB, 5.26 z-score. The sequence further came in with a binding signal with GST-Hu-p50 of 5.62 z-score.
In the case of “CCGATTAACATCACAACTCCCCCTGATGTTAATCGGGTCTTGATTCGCTTGACGCTGCTG”, the binding signal with GST-Ap-NF-kB RHD was 5.84 z-score; in experiment [1], 4.69 z-score; in experiment [2], 5.89 z-score; with GST-Co-NF-kB, 6.16 z-score; in the experiment with GST-Dm-Relish it was 3.67 z-score; with GST-Aq-NF-kB, 5.15 z-score. The binding signal in the experiment with GST-Hu-p50 worked out at 5.55 z-score.
As for “CCGATTAACATCAAAGTTTCCCATGATGTTAATCGGGTCTTGATTCGCTTGACGCTGCTG”, the binding signal in the experiment with GST-Ap-NF-kB RHD was determined as 2.54 z-score; in experiment [1], 4.29 z-score; in experiment [2] it was 3.82 z-score; with GST-Co-NF-kB, 4.66 z-score; with GST-Dm-Relish it was 2.05 z-score; in the experiment with GST-Aq-NF-kB, 4.32 z-score. In the experiment with GST-Hu-p50, this sequence had a binding signal of 3.28 z-score.
For “CCGATTAACATCAGAGAATCCCCTGATGTTAATCGGGTCTTGATTCGCTTGACGCTGCTG”, the binding signal in the experiment with GST-Ap-NF-kB RHD was 9.54 z-score; in experiment [1] it was 9.8 z-score; in experiment [2], 10.9 z-score; in the experiment with GST-Co-NF-kB, 3.37 z-score; with GST-Dm-Relish, 8.56 z-score; with GST-Aq-NF-kB, 7.28 z-score. In the experiment with GST-Hu-p50, this sequence yielded a binding signal of 6.99 z-score.

For the origin of these results see article PMC5700166.
